Reference: PubChem BioAssay (NCATS)
“And” between values parts separate entries of the source, which are not always exact repeats. Identical values can stand only once. Inconclusive results are not listed. The source made the active and inactive calls. Unless noted, the call rests on the fitted dose curve; in most records, active means well fitted curve in the direction sought with a large enough effect; inconclusive means small, poorly fitted or top-dose-only effect, or another doubt; inactive means no such curve, though single readings can be large; an effect the other way counts as inactive or inconclusive.

Key:
[1] = Cell Viability - BJ (AID 421; calls by dose curve;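 further: potency means the concentration at half of the fitted maximal effect; cells exposed to compound for 40 hours at 37 °C before readout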); settings: BJ fibroblast viability, qHTS
Outline: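 Normal human BJ foreskin fibroblasts, 1500/well in complete medium, treated 40 hr at 37 °C. Cellular ATP by CellTiter-Glo luminescence; normalized to DMSO and 100 uM tamoxifen, AC50 from Hill fit.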

[2] = Cell Viability - HepG2 (AID 433; calls by dose curve;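 further: potency means the concentration at half of the fitted maximal effect; cells exposed to compound for 40 hours; potency for ATP loss meaning cytotoxicity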); settings: qHTS
Outline: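 HepG2 hepatocellular carcinoma cells (1500/well) were treated with compounds for 40 h at 37 °C in complete medium; intracellular ATP was read by CellTiter-Glo luminescence. Data were normalized to DMSO and 100 uM tamoxifen, and AC50 came from Hill fits.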

[3] = Cell Viability - MRC5 (AID 434; calls by dose curve;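 further: potency means the concentration at half of the fitted maximal effect; cells exposed to compound for 40 hours at 37 °C; potency reflects cytotoxicity seen as loss of intracellular ATP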); settings: MRC5 lung fibroblast viability, qHTS
Outline: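 AC50 values come from Hill-equation fits of intracellular ATP loss, measured by CellTiter-Glo luminescence. Normal lung fibroblasts (MRC5) had 40 hr compound treatment at 37 C, normalized between DMSO and 100 uM tamoxifen.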

[4] = Cell Viability - N2a (AID 540); settings: N2a mouse neuroblastoma cell viability; at 92.2 µM (top of the series);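 further: plate controls were DMSO alone for no effect and tamoxifen control for full effect; nearly all actives have a fitted effect of over 45% in size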
Outline: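 N2a mouse neuroblastoma, 1500 cells/well, 5 hr settle; compound 40 hr, 37 °C; CellTiter-Glo 20 min RT; luminescence; Hill-fit AC50.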

[5] = Cell Viability - HUV-EC-C (AID 542);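 further: cells exposed to compound for 40 hours; on the % scale 0 is the no-effect control and ±100 the full control effect; nearly all actives have a fitted effect of over 35% in size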
Outline: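 Luminescent ATP read-out (CellTiter-Glo, 20 min room temperature) after 40 hr compound treatment of HUV-EC-C cells at 37 °C. Concentration-response data fitted with the standard Hill equation to give AC50; tamoxifen and doxorubicin served as positive controls.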

[6] = Cell Viability - SH-SY5Y (AID 544); settings: SH-SY5Y neuroblastoma cell viability; viability change, negative = cytotoxic: at 92.2 µM (top of the series);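 further: cells exposed to compound for 40 hours; nearly all actives have a fitted effect of over 55% in size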
Outline: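 SH-SY5Y, 1500 cells/well, 5 hr pre-incubation 37 °C; cpd 40 hr 37 °C; CellTiter-Glo 20 min RT; luminescence (ATP) read. qHTS concentration-response, Hill fit → AC50. Tamoxifen, doxorubicin as positive controls.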

[7] = Cell Viability - Renal Proximal Tubule (AID 545); settings: renal proximal tubule cells viability, at 91.7 µM (top of the series);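 further: cells exposed to compound for 40 hours; nearly all actives have a fitted effect of over 40% in size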
Outline: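 Primary rat renal proximal tubule cells (1000/well) were treated with compounds for 40 hr at 37 °C in complete medium. Intracellular ATP was measured by CellTiter-Glo luminescence, and AC50 values came from Hill-equation fits of concentration-response data.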

[8] = Cellular Toxicity (caspase-3) Jurkat (AID 655); settings: Jurkat caspase-3 activation, luminescence, DMSO = 0%, tamoxifen = 100%; at 92.2 µM (top of the series);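 further: cells exposed to compound for 16 h at 37 °C before reading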
Outline: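 Jurkat cells (5000/well) in complete medium were treated with compounds for 16 hr at 37 °C, then Caspase-Glo 3/7 luminescence was read after 20 min at room temperature. Data normalized to DMSO (basal) and 100 uM tamoxifen (100%); AC50 from Hill fit.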

[9] = Cellular Toxicity (caspase-3) HUV-EC-C (AID 656)
Outline: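 HUV-EC-C endothelial cells, 1000/well, were pre-incubated 5 hr at 37°C, then exposed to compounds for 16 hr at 37°C. Caspase-Glo 3/7 luminescence was read after 20 min at room temperature. AC50 came from Hill fits, normalized to DMSO and 100 uM tamoxifen.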

[10] = Cellular Toxicity (caspase-3) SHSY5Y (AID 657)
Outline: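 SH-SY5Y human neuroblastoma cells (1500/well) were treated with compounds for 16 h at 37 °C, then Caspase-Glo 3/7 luminescence was read after 1 h at room temperature. Data normalized to DMSO and 10 uM staurosporine; AC50 from Hill fits.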

[11] = Cellular Toxicity (caspase-3) BJ (AID 658);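 further: 0% = DMSO basal and 100% = 10 µM staurosporine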
Outline: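 Caspase-Glo 3/7 luminescence, read 1 hr after reagent at room temperature, in normal BJ fibroblasts exposed 16 hours at 37 °C. AC50 values from Hill-equation concentration-response, scaled between DMSO basal and 10 uM staurosporine as 100%.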

[12] = Cellular Toxicity (caspase-3) MRC-5 (AID 659);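 further: 0% = DMSO basal and 100% = 10 µM staurosporine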
Outline: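 Luminescent Caspase-Glo 3/7 read-out (1 h, room temperature) after a 16 h, 37 °C compound exposure of MRC-5 lung fibroblasts at 1500 cells/well. Concentration-response AC50 from Hill equation; 0% DMSO, 100% 10 uM staurosporine.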

[13] = Cellular Toxicity (caspase-3) SK-N-SH (AID 661);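 further: 0% = DMSO basal and 100% = 10 µM staurosporine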
Outline: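 Luminescent Caspase-Glo 3/7 read-out after 16 hr compound exposure of SK-N-SH neuroblastoma cells at 37 °C. Signal increase normalized to DMSO (basal) and 10 uM staurosporine (100%); AC50 from Hill equation fits of qHTS concentration-response data.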

[14] = Cellular Toxicity (caspase-3) H-4-II-E (AID 663);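 further: cells exposed to compound for 16 hr before readout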
Outline: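 Caspase 3/7 activation measured by luminescent aminoluciferin substrate cleavage after 16 hr compound treatment of H-4-II-E cells in complete medium. Increase normalized between DMSO (basal) and 100 uM tamoxifen (100%); Hill-equation AC50 from concentration-response.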

[15] = Cellular Toxicity (caspase-3) Renal Proximal Tubule (AID 667); settings: renal proximal tubule cells, at 91.7 µM (top of the series);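 further: cells exposed to compound for 16 hours at 37 °C before detection; 0% = DMSO basal and 100% = 10 µM staurosporine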
Outline: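 Primary rat proximal tubule cells, 1000/well, 5 h plating at 37 °C, then compound 16 h at 37 °C. Caspase-Glo 3/7 reagent, 1 h RT, luminescence. Normalized to DMSO (basal) and 10 uM staurosporine (100%); Hill-fit AC50.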

[16] = qHTS Assay for Identification of Small Molecule Inducers of Hypoxia Response (AID 2120; active means well fitted curve in the direction sought with a large enough effect in the signal ratio, with a control signal flat, not every such curve was filed as active; the % refers to the signal ratio; further: 0% is about no effect)
Outline: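 Read-out: CCF4 FRET emission ratio 460nm/530nm (excitation 405nm), converted to %Activity, with AC50 fitted across a compound titration. ME-180 cells carried an HRE-driven beta-lactamase reporter; compound exposure 17 h, 37 degrees C.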

[17] = qHTS assay for small molecule agonists of the antioxidant response element (ARE) signaling pathway measured by Nrf2-dependant transcriptional activity - cell viability counter screen (AID 720653; active means well fitted curve in the direction sought with a large enough effect in the repeat runs; an effect the other way counts as inactive or inconclusive; further: on the % scale 0 is the no-effect control and ±100 the full control effect); settings: ARE-bla HepG2 viability, CellTiter-Glo ATP luminescence, 16 h; active compounds read low
Outline: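 Cytotoxicity counter screen: intracellular ATP quantified by CellTiter-Glo luminescence in the same ARE-bla HepG2 plates, after 16 h compound exposure and a 2 h beta-lactamase substrate step.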

[18] = qHTS assay for cell viability of HEK293 cells (AID 743288); settings: ATP luminescence (CellTiter-Glo), 18 h; max response: active compounds read low; further: on the % scale 0 is the no-effect control and ±100 the full control effect; nearly all actives have a fitted effect of over 50% in size
Outline: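 After 18 h compound exposure at 37 C, parental HEK293 cells (2,000/well) are lysed with CellTiter-Glo and luminescence is read following 30 min at room temperature.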

[19] = qHTS assay for cell viability of the p53RE-bla HCT-116 cell line (AID 743292); further: on the % scale 0 is the no-effect control and ±100 the full control effect; nearly all actives have a fitted effect of over 55% in size
Outline: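 After plating at 4,000 cells per well and a 5 h rest at 37 C, HCT-116 cells carrying p53RE-bla received test chemicals in DMSO. Sixteen hours later at 37 C, CellTiter-Glo was added and luminescence recorded following 30 min at room temperature.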

[20] = primary cells of rat origin unless noted
[21] = primary cells freshly taken from rat, solvent-only wells 0%, staurosporine 100% unless noted

[O-][Br+2]([O-])O
inactive: Potency [1] > 92 µM | Potency [2] > 92 µM | Potency [3] > 92 µM | activity change, negative = cytotoxicity [4] -3.27% and 7.55% | Potency [5] | Potency [6] | activity change, negative = cytotoxicity [7, 20] -9.6% and -6.64% | caspase-3 activation [8] -7.93% and -8.01% | outcome [9] | outcome [10] | outcome [11] | outcome [12] | outcome [13] | outcome [14] | caspase-3 activation [15, 21] -18.8% and -17.4% | outcome [16] | max response [17] 3.23% and -1.6% | max response [18] -15.7% and 1.39% | Potency [19]

CC(O)CCl (stereo unspecified)
inactive: Potency [1] > 92 µM | Potency [2] > 92 µM | Potency [3] > 92 µM | activity change, negative = cytotoxicity [4] 5.86% | Potency [5] | Potency [6] | activity change, negative = cytotoxicity [7, 20] -0.642% | caspase-3 activation [8] 1.88% | outcome [9] | outcome [10] | outcome [11] | outcome [12] | outcome [13] | outcome [14] | caspase-3 activation [15, 21] 7.82% | outcome [16] | max response [17] -0.544% and -11.8% | max response [18] 2.39% and -2.48% | Potency [19]

Clc1nc(Cl)nc(Nc2ccccc2Cl)n1
inactive: Potency [1] > 92 µM | Potency [2] > 92 µM | Potency [3] > 92 µM | activity change, negative = cytotoxicity [4] 9.08% | Potency [5] | Potency [6] | activity change, negative = cytotoxicity [7, 20] -4.26% | caspase-3 activation [8] 0.489% | outcome [9] | outcome [10] | outcome [11] | outcome [12] | outcome [13] | outcome [14] | caspase-3 activation [15, 21] -3.95% | outcome [16] | max response [17] -2.86% and -6.99% | max response [18] 1.75% and 3.89% | Potency [19]

c1ccc(-c2ccccc2)cc1
inactive: Potency [1] > 92 µM | Potency [2] > 92 µM | Potency [3] > 92 µM | activity change, negative = cytotoxicity [4] -4.83% | Potency [5] | Potency [6] | activity change, negative = cytotoxicity [7, 20] 1.72% | caspase-3 activation [8] 0.52% | outcome [9] | outcome [10] | outcome [11] | outcome [12] | outcome [13] | outcome [14] | caspase-3 activation [15, 21] -8.06% | outcome [16] | max response [17] -4.39% and -5.27% | max response [18] 8.08% and -1.75% | Potency [19]

C=CC(=O)OCC
inactive: Potency [1] > 92 µM | Potency [2] > 92 µM | Potency [3] > 92 µM | activity change, negative = cytotoxicity [4] -4.3% | Potency [5] | Potency [6] | activity change, negative = cytotoxicity [7, 20] 0.0849% | caspase-3 activation [8] -0.667% | outcome [9] | outcome [10] | outcome [11] | outcome [12] | outcome [13] | outcome [14] | caspase-3 activation [15, 21] -0.996% | outcome [16] | max response [17] -9.08% | max response [18] -0.244% | Potency [19]

Cc1ccccc1N
inactive: Potency [1] > 92 µM | Potency [2] > 92 µM | Potency [3] > 92 µM | activity change, negative = cytotoxicity [4] -19.6% and 1.37% | Potency [5] | Potency [6] | activity change, negative = cytotoxicity [7] -0.93% | activity change, negative = cytotoxicity ([7]; primary cells of rat origin) -4.73% | caspase-3 activation [8] 11.5% and 2.29% | outcome [9] | outcome [10] | outcome [11] | outcome [12] | outcome [13] | outcome [14] | caspase-3 activation [15] -5.94% | caspase-3 activation ([15]; primary cells freshly taken from rat, solvent-only wells 0%, staurosporine 100%) 22.1% | outcome [16] | max response [17] -8.44% and 1.06% | max response [18] -10.9% and 0.49% | Potency [19]
